{
  "source": "PubChem BioAssay (NCI)",
  "note": "About 83,000 compounds went through this panel and 20% of them were active in at least one assay; those are over-represented in the sample as a whole.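 Step 1: grow cells in 96-well plates. Step 2: add test compound at a single concentration. Step 3: incubate 48 h. Step 4: record percent growth.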 Activity calls are given as the source filed them.",
  "data": [
    {"tested_on": "TK-10 renal", "test": "NCI-60 one-dose screen, 48 h (100 = growth as untreated, 0 = no growth, -100 = all killed)", "details": "10 µM unless noted", "description": "Growth inhibition of the TK-10 human tumor cell line is measured as a screen for anti-cancer activity. Cells are grown in 96 well plates and exposed to the test compound for 48 hours. Compounds are tested at a single concentration, which is 10^-5 M for most compounds. The reported endpoint is percent growth (GI% or GIPRCNT), where numbers from 0 - 100% represent growth inhibition, and numbers from -100% - 0 represent cell death. For example, a value of 40 represents 60% growth inhibition. A value of 0 means no net growth occurred over the course of the experiment. A value of -40 indicates 40% of cells at the beginning of the experiment died by the end of the experiment. A value of -100 means all cells are dead at the end of the experiment.\nNCI-60 Human Tumor Cell Lines Screen was performed using the standard one-dose NCI protocol, which is described in more detail at https://dtp.cancer.gov/discovery_development/nci-60/default.htm.\nCompounds with GIPRCNT values below 10 were considered active. Activity score was based on GIPRCNT using the following formula: […]\nScore is 0 for GIPRCNT values of 100 or above, 50 for GIPRCNT values of 0, and 100 for GIPRCNT values of -100.", "values": [
      {"smiles": "Cc1ncc(C(=O)Nc2ccc(CN3CCN(C)CC3)c(C(F)(F)F)c2)cc1C#Cc1cnc(N)cc1C#N", "growth": "-54.7% (active)"},
      {"smiles": "Cc1ccc(NC(=O)c2cc(-c3nc4ccccc4s3)c(=O)n(NS(=O)(=O)c3ccc(Cl)cc3)c2N)cc1", "growth": "136% (inactive)"},
      {"smiles": "COc1cc(NC(=O)CSc2nc3ccc(C)cc3c(=O)n2Cc2ccccc2)cc(OC)c1OC", "growth": "55.4% (inactive)"},
      {"smiles": "OC(c1ccc(F)c(C(F)(F)F)c1)c1cnccc1NC1CCCCC1", "note": "(stereo not given)", "growth": "71.1% (inactive)"},
      {"smiles": "O=C(Cn1c[n+](CC(=O)c2ccc([N+](=O)[O-])cc2)c2ccccc21)Nc1cccc2cccnc12", "growth": "114% (inactive)"},
      {"smiles": "CN[C@@H](C)C(=O)N[C@H]1CCS[C@H]2CC(C)(C)[C@@H](C(=O)N[C@H]3c4ccccc4C[C@H]3OCC#CC#CCO[C@@H]3Cc4ccccc4[C@@H]3NC(=O)[C@H]3N4C(=O)[C@@H](NC(=O)[C@H](C)NC)CCS[C@H]4CC3(C)C)N2C1=O", "growth": "130% (inactive)"},
      {"smiles": "N#Cc1c(NC(=O)NCc2ccccc2)sc2c1CCCC2", "growth": "49.1% (inactive)"},
      {"smiles": "O=C(O)c1ccc2c(c1)C(=O)N(Cc1ccccc1)C2=O", "growth": "91.1% (inactive)"},
      {"smiles": "COc1cc(OC)cc(C(=O)C[n+]2cccc3cc[nH]c32)c1", "growth": "118% (inactive)"},
      {"smiles": "COc1ccc(C(=O)c2nc3ccccc3n2CC(=O)c2ccc(Cl)cc2)cc1", "growth": "51.7% (inactive)"},
      {"smiles": "COc1cc(/C=C\\c2cc(OC)c(OC)c(OC)c2)cc(N)c1OC", "growth": "95.9% (inactive)"},
      {"smiles": "CNC(=O)c1cccc(Cn2nc(C)c(NC(=O)c3ccc(COc4ccc(C(F)(F)F)cc4C)cc3)c2C)c1", "growth": "55.5% (inactive)"},
      {"smiles": "Cc1nn(-c2ccccc2)c(Cl)c1/C=C/C(=O)c1ccc(F)cc1", "growth": "101% (inactive)"},
      {"smiles": "O=C1c2cccc3c(-c4ccc5c(c4)ncn5C4CCCCC4)ccc(c23)C(=O)N1CCO", "growth": "101% (inactive)"},
      {"smiles": "COc1ccc2[nH]c(=O)c(CN3CCN(c4nccc(-c5ccc(Cl)cc5)n4)CC3)cc2c1", "growth": "104% (inactive)"},
      {"smiles": "CCCCCN1C=C/C(=C\\C(=O)n2ccc3ccccc32)c2ccccc21", "growth": "110% (inactive)"},
      {"smiles": "NC(=O)CSSCC(N)=O", "growth": "110% (inactive)"},
      {"smiles": "Cc1nn(-c2ccccc2)c(Oc2c(Cl)cccc2Cl)c1/C=N/N=c1\\sc2ccccc2n1C", "growth": "85.7% (inactive)"},
      {"smiles": "COc1ccc(/C=C2\\COc3ccc(-c4ccccc4)cc3C2=O)c(OC)c1", "growth": "94.8% (inactive)"},
      {"smiles": "COc1ccc(C(=O)/C=C/c2cc3ccccc3n3nnnc23)cc1", "growth": "104% (inactive)"},
      {"smiles": "CCOC(=O)c1cc(C(=O)c2ccc(OC)c(OC)c2)n2ccc(/C=C/c3cc[n+](CC(=O)c4ccc(OC)c(OC)c4)cc3)cc12", "growth": "113% (inactive)"},
      {"smiles": "CCOC(=O)[C@@H](C)C[C@H](Cc1ccccc1)NC(=O)c1csc([C@@H](C[C@H](C(C)C)N(C)C(=O)[C@@H](NC(=O)[C@H]2C[C@H](O[Si](C)(C)C(C)(C)C)CCN2C)C(C)C)OC(C)=O)n1", "growth": "12.1% [9.25 µM] (inactive)"},
      {"smiles": "N#Cc1c(-c2ccccc2)nc2c(c(-c3ccccc3)nn2-c2ccccc2)c1-c1ccc(O)cc1", "growth": "21.7% (inactive)"},
      {"smiles": "CCCCOc1ccc(/C(C)=N/Nc2cc(C)nc3ccc(Br)cc23)cc1", "growth": "112% (inactive)"},
      {"smiles": "CCCOc1ccc(/C=N/Nc2cc(C)nc3ccc(Br)cc23)cc1", "growth": "111% (inactive)"},
      {"smiles": "CN1C(N2CCN(S(=O)(=O)c3ccccc3)CC2)=NS(=O)(=O)c2ccccc21", "growth": "114% (inactive)"},
      {"smiles": "CCCCC[n+]1ccc(SCC(=O)N(C)c2ccc(Oc3ccccc3)cc2)c2ccccc21", "growth": "99.6% (inactive)"},
      {"smiles": "CN1CCN(c2ccc(NC3=C(Cl)C(=O)c4ncccc4C3=O)cc2C(F)(F)F)CC1", "growth": "-65.9% (active)"},
      {"smiles": "N#C/C(=C\\c1cccc(C#N)c1)c1ccccc1", "growth": "91% (inactive)"},
      {"smiles": "NS(=O)(=O)c1ccc(CCN2C(=O)C3C(C2=O)C2(Cl)C(Cl)=C(Cl)C3(Cl)C2(Cl)Cl)cc1", "note": "(stereo not given)", "growth": "110% (inactive)"},
      {"smiles": "CC1(C)NCCC[C@]2(C)[C@H]3CC(=O)[C@H]4[C@@H]5C[C@](C)(CO)CC[C@]5(C)CC[C@@]4(C)[C@]3(C)CC[C@@H]12", "growth": "100% (inactive)"},
      {"smiles": "COc1cccc(-c2nc3occn3c2-c2ccnc(NCCCNS(=O)(=O)c3ccc(C(F)(F)F)cc3)n2)c1", "growth": "106% (inactive)"},
      {"smiles": "COC(=O)C1=C(C(=O)ON)C2C=CC1(C(Cc1ccccc1)Nc1ccccc1)O2", "note": "(stereo not given)", "growth": "-63.7% (active)"},
      {"smiles": "CCOC(=O)c1cc(C(=O)c2cc(OC)cc(OC)c2)n2ccc3ccccc3c12", "growth": "99.8% (inactive)"},
      {"smiles": "N#CC1=C(/N=C/c2ccccc2)Oc2c(ccc3ccccc23)C1c1ccc([N+](=O)[O-])cc1", "note": "(stereo not given)", "growth": "166% (inactive)"},
      {"smiles": "O=S(=O)(NCCCNc1nccc(-c2c(-c3cccc(F)c3)nc3sccn23)n1)c1cccc2ccccc12", "growth": "71.7% (inactive)"},
      {"smiles": "Cc1ccc(S(=O)(=O)Nn2c3c(cc(-c4nc5ccccc5s4)c2=O)CCCCCC3)cc1", "growth": "111% (inactive)"},
      {"smiles": "COc1ccccc1/C(C)=N/NC(=O)CSc1nc2ccccc2c(=O)n1Cc1ccc(S(N)(=O)=O)cc1", "growth": "96.1% (inactive)"},
      {"smiles": "O=S(=O)(NCCCNc1nccc(-c2c(-c3cccc(O)c3)nc3occn23)n1)c1ccc(Cl)cc1", "growth": "143% (inactive)"},
      {"smiles": "c1ccc(-c2c(-c3ccccc3)[n+](Cc3ccc4ccccc4c3)c(-c3cccc4ccccc34)n2Cc2ccc3ccccc3c2)cc1", "growth": "-78% (active)"}
    ]}
  ]
}
